± gives the standard deviation of the averaged measurements. The full ranking holds about 25,000 sequences; the median of “ln(normalized median fluorescence intensity)” is about 8.9, and the highest 2% start at about 10. The list comes from a sample in which the highest values are over-represented; it also holds similar and randomly drawn sequences.

The test deals with PfAP2-LT AP2 domain (GST-tagged). Nature of the test: gcPBM binding intensity (ln(normalized median fluorescence intensity)); higher = stronger DNA binding. The procedure, abridged: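 Binding intensity is the highest Masliner-normalised natural-log median intensity over replicate spots in either probe orientation. To obtain it, GST-tagged P. falciparum DNA-binding domains made in E. coli were incubated for 1 h on an Agilent 4 × 180k array of primer-extended double-stranded 36-bp intergenic genomic probes plus negative controls. Detection used Alexa488 anti-GST antibody with scanning at 488 nm.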
Consider “TCTTTTTTTTTTTATTGTACAAGAAAAGGAAAAAAT [XGTACX_site3717]”, for which the “gcPBM binding intensity (ln)” value came to 8.05 ± 0.31.
“CGCGCACCCAGACACACACACACACCGATATATATA [CACACA_site8687]”: the “gcPBM binding intensity (ln)” value was 10.1 ± 0.48.
To “AGACAGCGCACAAACACACAAACACCCACCCACATA [CACACA_site451]” belongs 10.1 ± 0.16.
In the case of “TAATAAATAAGACACACACACATATATATATATTAT [CACACA_site1389]”, the “gcPBM binding intensity (ln)” value is 9.8 ± 0.2.
The same measure for “AAAAAAAACGGACACACACACATAAATATATATAAA [CACACA_site4260]”: 9.86 ± 0.34; for “AAAAAAAAAAAACACACACACACATACACATACATA [CACACA_site2858]”: 10.1 ± 0.22.
Turning to “CATATATACACATACACACACACACGGACACGCACA [CACACA_site6910]”, the “gcPBM binding intensity (ln)” value is 10.07 ± 0.085.
Regarding “CAAACATTTTAATGTACACACACCCACAGACAAACA [CACACA_site5522]”, the “gcPBM binding intensity (ln)” value was found to be 9.57 ± 0.13.
The same measure for “TAGAAGCAGAAACACACACACATACATACACATACA [CACACA_site1467]”: 9.87 ± 0.35; for “ACAGAAAAAAGACACACACACATAATATACATACAT [CACACA_site6991]”: 10.1 ± 0.42.
“TACTCAAAAATTAATTAGCATAATATATATAAAAAT [GTGCAC_negctrl_site613]”: the “gcPBM binding intensity (ln)” value worked out at 8.49 ± 0.45.
As to “TATATATATGGACACACACACACATATATATATATA [CACACA_site6121]”, the “gcPBM binding intensity (ln)” value worked out at 10.3 ± 0.23.
Regarding “ATGCATATATTTATGTGTACATATATTTGTAGGGGG [XGTACX_site6063]”, the “gcPBM binding intensity (ln)” value was found to be 10.2 ± 0.36.
To “GGGAGGATATTACACAGTACCCAGGAAATCTACGGA [XGTACX_site4874]” belongs 8.81 ± 0.5; to “ACAATAAACATATATACACACACAAAAAAAAAAACA [CACACA_site8033]”, 9.64 ± 0.33.
Take “TACACAAATATATACATACACACATATATACGCATA [CACACA_site394]”: the “gcPBM binding intensity (ln)” value turned out to be 9.27 ± 0.3.
Consider “GGAATATTTATACATACACACATATATTTATTTATA [CACACA_site6883]”, for which the “gcPBM binding intensity (ln)” value is 8.91 ± 0.38.
To “AACATATATAATATTTGTACTTATATACAAAATATG [XGTACX_site7502]” belongs 8.64 ± 0.4.
To “GTACATACATAAAACACACACATATAGATTTATATA [CACACA_site6945]” belongs 9.47 ± 0.33.
To “CAACAAAAGAAACACACACACACAAACACAAAAAAA [CACACA_site3389]” belongs 9.91 ± 0.16; to “TAACAAATATTATTTTGTACATAATATATATATATA [XGTACX_site6898]”, 8.6 ± 0.32; to “GTTACACCAACAAACACACACACACCGACACCCAAA [CACACA_site5361]”, 10.1 ± 0.17.
For “AAAAAAACACACACATATATATATATATATATATAT [GTGCAC_negctrl_site498]”, the “gcPBM binding intensity (ln)” value came to 10.2 ± 0.16.
For the sequence “TCATATGTGAAACACACACACACACCCAAAAAAACA [CACACA_site3247]”, the “gcPBM binding intensity (ln)” value came out at 10.06 ± 0.028.
To “ATTTTCTATATCTTTCAACACACAAATTTTTTTTTC [CACACA_site7918]” belongs 8.85 ± 0.45; to “AAAAATAACATATAAACACACATATAGATTTATATA [CACACA_site7738]”, 8.94 ± 0.37.
The same measure for “AACACGCACAGACACACACACAAAAATGATTAAAAA [CACACA_site7195]”: 9.71 ± 0.61.
In the case of “ATAAATACTAGGCACACACACATATAGATTTATATA [CACACA_site7064]”, the “gcPBM binding intensity (ln)” value came out at 9.77 ± 0.47.
For the sequence “AATAAAGGAGCCTATGAACACACACCGGTACATATA [CACACA_site9352]”, the “gcPBM binding intensity (ln)” value worked out at 9.33 ± 0.51.
As to “AATAATATATATTGTACACACAAAATGGGAAAAAAA [CACACA_site5100]”, the “gcPBM binding intensity (ln)” value came out at 9.1 ± 0.33.
On to “AAAAAAAAAAAAAACACACACACAATAGTATATAAA [CACACA_site957]”, for which the “gcPBM binding intensity (ln)” value worked out at 9.55 ± 0.43.
On to “TAAAACATAAGAGACACACACACATATATATATATA [CACACA_site3643]”, for which the “gcPBM binding intensity (ln)” value was 10.1 ± 0.16.
To “ATATAAGAAAAGCACACACACACAAAAAAAAAAAAA [CACACA_site2827]” belongs 10.1 ± 0.42.
As to “CCCATGTAATATTAAACACACACTCATATAACACAA [CACACA_site7906]”, the “gcPBM binding intensity (ln)” value stood at 9.36 ± 0.26.
As to “AATTGTTCGATATATGCACACAGTTTTGTTATTTTT [CACACA_site1615]”, the “gcPBM binding intensity (ln)” value worked out at 9.25 ± 0.34.
As to “AATAGAACAAATAAAACACACACATATATATATATA [CACACA_site8893]”, the “gcPBM binding intensity (ln)” value amounted to 9.76 ± 0.37.
To “ATATATATATAAATATGTACATATATACATATATAC [XGTACX_site2374]” belongs 8.89 ± 0.23.
The same measure for “ATAAAAGATTTATACATACACACATATTATATTCAC [CACACA_site3714]”: 9.02 ± 0.42; for “AATATAAGAAAAATAACACACACATAAACATATATA [CACACA_site8899]”: 9.54 ± 0.35.
The same measure for “ATAAATCAAAGGCACACACACAAAAAAAAAAAAAAA [CACACA_site160]”: 9.62 ± 0.49; for “TATATATATATATACACACACACACCGATATATATA [CACACA_site8813]”: 10 ± 0.11.
As for “AAAAAAAACAGACACACACACATACACATACATACA [CACACA_site2857]”, the “gcPBM binding intensity (ln)” value worked out at 10.2 ± 0.19.
To “ATGTTCTTTAAAACCACACACCCCCCAACCCCCCTC [CACACA_site2373]” belongs 10.1 ± 0.13.
To “TATATACACAAACACACACACACATACACCCACATA [CACACA_site8504]” belongs 10.2 ± 0.16.
Consider “AAAAGGAACAGACACACACACATATATATATATATA [CACACA_site3587]”, for which the “gcPBM binding intensity (ln)” value was 10.3 ± 0.29.
Regarding “AATGGGTAAACATACACACACACATATATATATATA [CACACA_site1991]”, the “gcPBM binding intensity (ln)” value came out at 10.2 ± 0.11.
Take “ACACATATAATAGTTACATGCAAAAATACTTTTATT [TGCATGCA_site785]”: the “gcPBM binding intensity (ln)” value was 9.03 ± 0.47.
The same measure for “TATATACATAAACACACACACACATATATATATATA [CACACA_site8707]”: 9.89 ± 0.2; for “AGCACGCACAGACACACACACATATTTATATTTATA [CACACA_site6291]”: 9.72 ± 0.39.
Take “ATAAGAAGAAGAAAAACACACATATGTAGATATATA [CACACA_site7469]”: the “gcPBM binding intensity (ln)” value is 9.01 ± 0.42.
To “GAATATTAAACAAACACACACACATATATATATATA [CACACA_site3382]” belongs 10.1 ± 0.2; to “AAGCATACATCAAGCACACACACACCCACAGAGACA [CACACA_site4362]”, 9.91 ± 0.22.
To “TTTTATAGAGTGTATACATGCAATACCACATAAAAT [TGCATGCA_site476]” belongs 8.79 ± 0.43.
The same measure for “ATTAATTATATATATACACACACATACACCCAAATA [CACACA_site9126]”: 9.66 ± 0.23.
As for “AATAAATATAAATAAATAAATATATATATATATTTG [CACACA_negctrl_site1486]”, the “gcPBM binding intensity (ln)” value stood at 8.56 ± 0.4.
To “AATAATAACAAATGAACACACATATATATGAGCAAA [CACACA_site2121]” belongs 9.13 ± 0.41; to “TTCTTAATTTAAAATTGTACTTAAGTAATACTTATG [XGTACX_site3928]”, 8.49 ± 0.57.

These data come from the supplement of paper PMC11417369.
